Experimental findings from PubChem BioAssay (NCI) are described below.

About 83,000 compounds went through this panel and 20% of them were active in at least one assay; those are over-represented in the sample as a whole.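 Assay: single dose, 48 h. Readout: percent growth (0 = no net growth; negative = cell death). Active: <10.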 The source made the active and inactive calls.

This experiment has as its system SK-MEL-2 melanoma. Briefly: NCI-60 one-dose screen, 48 h (100 = growth as untreated, 0 = no growth, -100 = all killed). To be noted: 10 µM unless noted. Here is the method:
Growth inhibition of the SK-MEL-2 human tumor cell line is measured as a screen for anti-cancer activity. Cells are grown in 96 well plates and exposed to the test compound for 48 hours. Compounds are tested at a single concentration, which is 10^-5 M for most compounds. The reported endpoint is percent growth (GI% or GIPRCNT), where numbers from 0 - 100% represent growth inhibition, and numbers from -100% - 0 represent cell death. For example, a value of 40 represents 60% growth inhibition. A value of 0 means no net growth occurred over the course of the experiment. A value of -40 indicates 40% of cells at the beginning of the experiment died by the end of the experiment. A value of -100 means all cells are dead at the end of the experiment.
NCI-60 Human Tumor Cell Lines Screen was performed using the standard one-dose NCI protocol, which is described in more detail at https://dtp.cancer.gov/discovery_development/nci-60/default.htm.
Compounds with GIPRCNT values below 10 were considered active. Activity score was based on GIPRCNT using the following formula: […]
Score is 0 for GIPRCNT values of 100 or above, 50 for GIPRCNT values of 0, and 100 for GIPRCNT values of -100.
For the compound `CCC(C)(C)[C@H](NC(=O)[C@H]1CCCCN1C)C(=O)N(C)[C@H](C[C@@H](OC(C)=O)c1nc(C(=O)N[C@@H](Cc2ccccc2)C[C@H](C)C(=O)O)cs1)C(C)C`, the growth is 21.9% (inactive).
With `CC(=O)Oc1ccccc1C(=O)NCCC[Se]C#N` the figure was 44.3% (inactive); with `Nc1ccc2c(c1)Cc1cc(Br)ccc1-2`, 112% (inactive); with `OCc1ccc2c(c1)OCO2`, 99.5% (inactive).
With `COC(=O)[C@@]1(C)CC[C@]2(C)CC[C@]3(C)C4=CC(=O)c5c(cc(O)c(O)c5C)[C@]4(C)CC[C@@]3(C)[C@@H]2C1` the figure was 71.6% (inactive).
The same measure for `CC[C@H](C)[C@H](NC(=O)NC(C)(C)C)C(=O)N(C)[C@H](C[C@@H](OC(C)=O)c1nc(C(=O)N[C@@H](Cc2ccccc2)C[C@H](C)C(=O)OC)cs1)C(C)C`: 47.3% (inactive).
On to `C=CC1=C[C@@H]2[C@@H]3O[C@]4(CC[C@H](O4)[C@@H](C)C[C@@H](O)C3=O)C[C@H](O)C3=NCC[C@@]32CC1`, for which the growth was -45.1% (active).
On to `CCn1c2ccccc2c2cc(C(=O)c3ccc(C)c4ccccc34)ccc21`, for which the growth was 24% (inactive).
As for `COc1ccc(C2=N[C@@H](Cc3ccccc3)C(=O)Nc3ccsc32)cc1`, the growth is -4.24% (active).
With `O=C1C(N2CC2)=C(N2CC2)C(=O)C(N2CC2)=C1N1CC1` the figure was -24.2% (active); with `CC(=O)O[C@H]1C(=O)[C@@]2(C)[C@H]([C@H](OC(=O)c3ccccc3)[C@]3(O)C[C@H](OC(=O)[C@H](OC(=O)OC[C@H]4COC(C)(C)O4)[C@@H](NC(=O)c4ccccc4)c4ccccc4)C(C)=C1C3(C)C)[C@]1(OC(C)=O)CO[C@@H]1C[C@@H]2O`, 14.3% (inactive).
Consider `[Cl][Hg][c]1cc(Br)cc(Br)c1`, for which the growth is 41.3% (inactive).
On to `COC1=CC(=O)O[C@@H](/C=C/c2ccc3c(c2)OCO3)C1`, for which the growth was -20.1% (active).
The same measure for `O=[As](O)(O)c1ccccc1[As](=O)(O)O`: 119% (inactive); for `Cc1cc(N(CCCl)CCCl)ccc1/C=N\NC(=O)c1ccncc1`: 120% (inactive).
The same measure for `COC1OC(CO)C(O)C(O)[CH]1[Hg][O]C(C)=O` (stereo not given): 107% (inactive).
The same measure for `Cn1cc(-c2csc(-c3cn(CCCCN4CCCCC4)c4ccc(F)cc34)n2)c2cccnc21`: 97.4% (inactive).
As for `Cn1cc(-c2csc(-c3cn(CCN4CCOCC4)c4ccccc34)n2)c2cccnc21`, the growth was 68.8% (inactive).
In the case of `CCCCN1CCCC[C@@H]1C(=O)N[C@H](C(=O)N(C)[C@H](CCc1nc(C(=O)N[C@@H](Cc2ccccc2)C[C@H](C)C(=O)OC)cs1)C(C)C)[C@@H](C)CC`, the growth was 24.8% (inactive).
With `CCCC[C@H](NC(=O)[C@H]1CCCCN1C)C(=O)N(C)[C@H](C[C@@H](OC(C)=O)c1nc(C(=O)N[C@@H](Cc2ccccc2)C[C@H](C)C(=O)OCC)cs1)C(C)C` the figure was 11.8% (inactive).
`CC1=C([Te]c2ccc(O)cc2)C(=O)c2ccccc2C1=O`: the growth is 31.2% (inactive).
Turning to `O=[N+]([O-])/C=C\c1ccc(Cl)c(Cl)c1`, the growth is 84% (inactive).
The same measure for `O=[N+]([O-])c1cc([N+](=O)[O-])c(Cl)cc1Cl`: -43% (active).
With `NC(=O)CNc1ccc([As]=[As]c2ccc(NCC(N)=O)cc2)cc1` (stereo not given) the figure was 33.8% (inactive); with `CCC(O)(CN)c1ccccc1` (stereo not given), 97.7% (inactive); with `CC1(C)N=C(N)N=C(N)N1c1ccc(OCCCNC(=O)Nc2ccc(S(=O)(=O)F)cc2)c(Cl)c1`, 53.3% (inactive).
The same measure for `C#Cc1ccc2c(c1)C(c1ccccc1F)=NCC(=O)N2C`: 19.4% (inactive).
Consider `CCCOC(=O)N[C@H]1CCc2c(Br)c(OC)c(OC)c(OC)c2-c2ccc(SC)c(=O)cc21`, for which the growth was 34.2% (inactive).
The same measure for `Cc1cc(N(CCCl)CCCl)ccc1C=Nc1ccc(-c2csc(Cc3ccccc3)n2)cc1`: 109% (inactive); for `C[C@]12CC[C@H]3[C@@H](CC[C@]4(O)C[C@@H](O[C@@H]5O[C@H](CO)[C@@H](O[C@@H]6OC[C@@H](O)[C@H](O)[C@H]6O)[C@H](O)[C@H]5O)CC[C@]34C=O)[C@@]1(O)CC[C@@H]2C1=CC(=O)OC1`: -32.6% (active); for `CC1(C)N=C(N)N=C(N)N1c1cccc(CCCCc2ccc(Cl)c(S(=O)(=O)F)c2)c1`: 52.3% (inactive).
With `Cc1ccc(N2COOC3(OOC2)C2CC4CC(C2)CC3C4)cc1` the figure was 104% (inactive).
With `C[C@]12CCc3sc(-c4ccccc4O)nc3C1=CC[C@@H]1[C@@H]2CC[C@]2(C)C(=O)CC[C@@H]12` the figure was 105% (inactive); with `Fc1ccc(C2=CCNCC2)cc1`, 109% (inactive).
For `CCOC(=S)S[C@H]1C[C@@H]2[C@H](CC[C@]3(C)C(=O)CC[C@@H]23)[C@@]2(C)CCC(=O)C=C12`, the growth was 116% (inactive).
The same measure for `CC(=O)O[C@H](C[C@H](C(C)C)N(C)C(=O)[C@@H](NC(=O)[C@H]1CCCCN1C)C(C)(C)C)c1nc(C(=O)N[C@@H](Cc2ccccc2)C[C@H](C)C(=O)O)cs1`: 21.8% (inactive).
With `CC(C)OC(=O)[C@H](C)NP(=O)(Oc1ccccc1)C1CCCN(O)C1=O` (stereo not given in full) the figure was 94.1% (inactive); with `O=C1OCC2=C1C(c1ccccc1)c1cc3c(cc1N2)OCO3` (stereo not given), 15.6% (inactive); with `Cc1c2cc(Cl)c3ccccc3c2c[n+]2ccccc12`, -16.6% (active).
With `Cc1cc(-c2nc3cc(F)ccc3[se]2)cc(F)c1N`, the growth is 101% (inactive).
